SMILES strings stand for the structures. Screen size: about 62,000 compounds; about 95 (0.2%) were called active. The list comes from a sample in which actives are over-represented; it also holds similar structures and randomly drawn compounds. Unmarked numbers belong to inactive results. Rule as the data show it: active = inhibition above about 20% (passing the limit was not always enough); inactive = the rest. Where a SMILES comes first, the peptide text is derived from it. [ ]: non-standard residue; d: D form. ξ: configuration not given here. ξV = CC(C)C(N)C(=O)O

Chain of Coagulation factor XII (Homo sapiens) (P00748 20-372 limits assumed): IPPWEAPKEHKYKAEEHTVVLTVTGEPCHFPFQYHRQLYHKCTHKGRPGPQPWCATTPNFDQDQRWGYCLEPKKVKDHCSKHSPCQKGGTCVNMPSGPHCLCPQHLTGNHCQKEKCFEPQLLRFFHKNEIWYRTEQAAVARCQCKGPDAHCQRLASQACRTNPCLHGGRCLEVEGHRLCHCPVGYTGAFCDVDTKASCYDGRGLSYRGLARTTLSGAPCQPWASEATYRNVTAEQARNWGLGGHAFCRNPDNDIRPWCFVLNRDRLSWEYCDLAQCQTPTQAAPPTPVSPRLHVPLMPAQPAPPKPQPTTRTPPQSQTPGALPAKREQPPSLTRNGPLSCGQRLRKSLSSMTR
Chain of Coagulation factor XII (Homo sapiens) (P00748 373-615 limits assumed): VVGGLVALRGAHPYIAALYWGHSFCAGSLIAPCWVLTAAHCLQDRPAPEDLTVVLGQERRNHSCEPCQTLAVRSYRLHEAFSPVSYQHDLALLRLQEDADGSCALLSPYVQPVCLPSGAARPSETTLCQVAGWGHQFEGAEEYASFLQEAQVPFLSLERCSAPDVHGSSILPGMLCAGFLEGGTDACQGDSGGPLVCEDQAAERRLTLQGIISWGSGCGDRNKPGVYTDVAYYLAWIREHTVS

The experiment addresses Coagulation factor XII (Homo sapiens) (UniProt P00748). In words: human factor XIIa inhibitors, primary screen, biochemical, pooled compound mixtures, fluorogenic substrate (AID 684).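 Also: 0% = enzyme without compound and 100% = no enzyme blank.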 To be noted: purified FXIIa, at 5 µM, active compounds read high.
By inhibition is commonly meant the change of the read-out against control, counted positive when it falls. On to `O=C1CC(N2CCN(C(c3ccccc3)c3ccccc3)CC2)C(=O)N1` (stereo not drawn), for which the inhibition is 1.87%.

Consider `CC(c1ccco1)N(C(=O)c1ccc(S(=O)(=O)N2CCCCC2)cc1)c1ccccn1` (stereo not drawn), for which the inhibition is 12%.

Consider `Cc1cc(N(C)C)cc(C)[n+]1[O-]`, for which the inhibition is -12%.

`CCOC(=O)N1CCN(CC(=O)c2c(C)[nH]c3ccccc23)CC1`: the inhibition was 8.99%.

Take `CCCn1c(C(O)c2ccc(OCC)cc2)nc2ccccc21` (stereo not drawn): the inhibition is 4.63%.

Turning to `Cc1ccc2c(c1)C(O)(CC(=O)c1cccnc1)C(=O)N2` (stereo not drawn), the inhibition is 10.7%.

With `COc1ccc(C(=O)c2oc3ccc(Br)cc3c2NC(C)=O)cc1`, the inhibition was 1.19%.

In the case of `COc1ccc2c(c1)C(C)=CC(C)(C)N2C(=O)CNCc1ccc2c(c1)OCO2`, the inhibition was 17%.

As to `COc1ccc(N2C(=O)C3CCCN3C2c2cc(OC)c(OC)cc2OC)cc1` (stereo not drawn), the inhibition is -16.1%.

Take `COC(=O)c1oc2ccc(Br)cc2c1NC(C)=O`: the inhibition is 8.62%.

Take `CC1(C)CC(=O)c2sc(N)nc2C1`: the inhibition is 4.78%.

Consider `Cc1ccc(CN2C(=O)CCC2C(=O)NCCCN2CCCCC2C)cc1` (stereo not drawn), for which the inhibition is 5.07%.

For the molecule `CCCN(c1ccc(C(C)C)cc1)S(=O)(=O)c1c(C)[nH]c(=O)[nH]c1=O`, the inhibition was -19%.

Turning to `COc1ccccc1N1CCN(C(=O)c2c(-c3c(Cl)cccc3Cl)noc2C)CC1`, the inhibition is -18.6%.

Turning to `Cc1ccnc(SCCn2c(N(C)Cc3ccccc3)nc3c2c(=O)n(C)c(=O)n3C)n1`, the inhibition is 5.5%.

As to `CC(=O)NC(C(=O)NCC(N)=O)C(C)C` (stereo not drawn) (Ac-[ξV]-Gly-NH2), the inhibition is 1.26%.

Take `CCOc1ccc(CCNC(=O)C2CCN(c3ccc(N4CCOCC4)nn3)CC2)cc1OCC`: the inhibition was -15.4%.

In the case of `CCCn1c(SCC(=O)N2CCc3ccccc32)nnc1-c1ccncc1`, the inhibition is -0.835%.

On to `CCc1nc(C)cn1S(=O)(=O)c1cc(OC)c(C)cc1C`, for which the inhibition is 9.21%.

In the case of `COc1cccc(Oc2ccc(N)cc2)c1`, the inhibition was -12.6%.

Take `Cc1noc(C)c1S(=O)(=O)N(CC(=O)NCc1ccc(Cl)cc1)c1ccc2c(c1)OCO2`: the inhibition is -1.99%.

For the molecule `Cc1cc(=O)n2nc(N3CCCC3C(=O)NCCCN3CC(C)CC(C)C3)sc2n1` (stereo not drawn), the inhibition was -7.38%.

Regarding `COCCNC(=O)c1ccccc1-c1nc(-c2ccccc2Cl)no1`, the inhibition is 6.16%.

Regarding `CC1CCCCC1NC(=O)CSc1nnc(N)s1` (stereo not drawn), the inhibition is 4.21%.

`CCCCC(=O)N(c1ccc(OC)cc1)C1C=CS(=O)(=O)C1` (stereo not drawn): the inhibition was 4.62%.

In the case of `CC(C)Oc1ccc(C2NC(=O)NC2=O)cc1` (stereo not drawn), the inhibition is -16.2%.

Turning to `CCN1C(=O)/C(=C\N2CCN(c3cccc(Cl)c3)CC2)SC1=S`, the inhibition is 20.4% (active).

For the molecule `OCCNCCCCOc1ccccc1F`, the inhibition was -11.6%.

Regarding `CCOCC(=O)NCc1ccc2c(c1)cc(C)n2C`, the inhibition was 5.58%.

In the case of `c1nnc2c3c4c(sc3ncn12)CCC4`, the inhibition was -20.4%.

Turning to `Brc1ccc(OCCn2ccnc2)cc1`, the inhibition is 10.3%.

As to `Cc1ccn2cc(-c3nonc3C)cc2c1`, the inhibition was 9.55%.

Take `COc1cccc(NC(=O)c2ccccc2SC)c1`: the inhibition was -1.39%.

Regarding `COc1cc(OC)c(C(=O)Nc2ccc(N(C)C)cc2)cc1OC`, the inhibition was 6.85%.

Consider `Cc1nc2ccc(S(=O)(=O)NCC(=O)NCCN3CCCCC3C)cc2s1` (stereo not drawn), for which the inhibition was 9.34%.

For the molecule `CCC(C(=O)Nc1ncccn1)(C(F)(F)F)C(F)(F)F`, the inhibition was 9.39%.

For `c1c2c(cc3sc(N4CCCCC4)nc13)OCCO2`, the inhibition is -2.49%.

For `CCOC(=O)c1cccc(NC(=O)CCn2nnc3ccccc32)c1`, the inhibition is -0.18%.

Consider `CCn1c(SCC(=O)Nc2ccc3c(c2)OCCO3)nc2c(c1=O)SC(C)C2` (stereo not drawn), for which the inhibition is 11.3%.

With `O=C(NCCCNCc1ccccc1)c1ccc(/C=N/O)nc1`, the inhibition was 1.86%.

With `Cc1cc2ccccc2n2c(SCC(=O)N3CCN(C(=O)c4ccco4)CC3)nnc12`, the inhibition was -6.12%.

Regarding `O=C(O)c1ccc(COCC(F)(F)F)cc1`, the inhibition is 7.12%.

Consider `COc1ccc(CC(NC(C)=O)C(=O)NC2CCN(C(=O)Nc3ccc(C#N)cc3)CC2)cc1OC` (stereo not drawn), for which the inhibition was -19%.

These data come from PubChem BioAssay AID684 (PCMD, 2007).
